From PubChem
The list is not random: actives were taken first. Their share in the collection is about 3.4%.
PAFAH1B3 inh: PAFAH1B3 (human) inhibition; Q15102; recombinant PAFAH1B3, FP-rhodamine probe, fluorescence polarization; inhibition, % at 3.39 µM; 0.28% of 340,000 active;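 active = inhibition above the screen-wide average of all tested compounds plus 3 SD, cut at about 25% in these data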;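 also: 0% = enzyme with DMSO only and 100% = wells lacking PAFAH1B3 protein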
Target sequence (Q15102 whole entry, looked up): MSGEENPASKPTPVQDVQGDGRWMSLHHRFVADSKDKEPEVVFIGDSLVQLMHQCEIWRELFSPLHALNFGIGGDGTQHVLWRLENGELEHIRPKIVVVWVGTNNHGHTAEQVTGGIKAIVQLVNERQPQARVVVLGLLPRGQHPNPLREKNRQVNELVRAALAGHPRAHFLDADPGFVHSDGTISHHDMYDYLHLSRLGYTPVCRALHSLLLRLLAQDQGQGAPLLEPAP
pPAFAH inh: inhibitors of human plasma PAF acetylhydrolase (pPAFAH); inhibition, % at 3.39 µM; recombinant pPAFAH, FP-rhodamine probe fluorescence polarization; 1.5% of 330,000 active; Q13093;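 active = inhibition above the mean inhibition across the screen plus 3 SD, cut at about 25% in these data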;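 also: inhibitors block binding of the rhodamine activity-based probe so polarization drops; 0% = enzyme with DMSO and 100% = wells lacking pPAFAH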
Target sequence (Q13093 whole entry, looked up): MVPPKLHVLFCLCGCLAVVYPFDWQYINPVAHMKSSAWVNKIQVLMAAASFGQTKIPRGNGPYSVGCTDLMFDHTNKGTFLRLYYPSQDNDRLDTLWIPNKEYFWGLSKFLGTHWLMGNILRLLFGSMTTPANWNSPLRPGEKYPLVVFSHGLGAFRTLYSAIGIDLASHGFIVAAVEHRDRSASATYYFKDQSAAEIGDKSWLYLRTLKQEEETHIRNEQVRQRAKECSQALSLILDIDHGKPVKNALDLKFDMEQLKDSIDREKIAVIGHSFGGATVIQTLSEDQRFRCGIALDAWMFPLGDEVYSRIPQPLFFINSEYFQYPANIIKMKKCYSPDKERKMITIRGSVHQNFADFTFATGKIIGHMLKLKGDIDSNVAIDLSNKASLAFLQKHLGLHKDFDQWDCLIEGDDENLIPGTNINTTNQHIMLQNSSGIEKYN
PP5 primary: blocks human protein phosphatase 5 activity; 0.18% of 320,000 active; purified PP5c, OMFP substrate fluorescence; inhibition, % at 6.7 µM; P53041;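 active = inhibition above the campaign's mean inhibition across all tested compounds plus 3 SD, cut at about 9.5% in these data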;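 also: 0% = DMSO only and 100% = 100 µM cantharidin control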
PP1 inh: counter-screen for PP5 inhibitors: inhibitors of human PP1-alpha; P62136; purified PP1alpha, OMFP fluorescence; inhibition, % at 6.7 µM; 0.9% of 320,000 active; AID 2235;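 active = inhibition above the mean inhibition of all tested compounds plus 3 SD, computed separately for each screening campaign, cut at about 15% in these data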
PAFAH2 FP inh: inhibitors of human PAFAH2; inhibition, % at 3.39 µM; recombinant PAFAH2, FP-rhodamine activity probe, fluorescence polarization; 0.99% of 340,000 active; AID 492956;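 active = inhibition above the mean over all tested compounds plus 3 SD, cut at about 30% in these data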;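 also: inhibitors block probe labeling of enzyme so polarization drops; 0% = enzyme with DMSO and 100% = wells lacking PAFAH2 protein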
PAFAH1B2 inh: blocks human PAF acetylhydrolase 1b catalytic subunit 2; recombinant PAFAH1B2, FP-rhodamine activity probe, fluorescence polarization; inhibition, % at 3.39 µM; 1.2% of 340,000 active; AID 492953;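 active = inhibition above the mean of all tested compounds plus 3 SD, cut at about 24% in these data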;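 also: 0% = enzyme with DMSO and 100% = wells lacking PAFAH1B2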
PP5 inh confirm: confirmation of human PP5 phosphatase inhibitors; shares compounds with PP5 primary; Purified PP5, fluorogenic phosphatase substrate, fluorescence; inhibition, % at 6.7 µM; 22% of 460 active; in the data active = inhibition above about 9.5%
PP1 counter 3x: counter-screen for PP5 inhibitors: human PP1 phosphatase inhibition | inhibition, % at 6.7 µM | 4% of 460 active | AID 2355 | PP1 enzyme, fluorescent phosphatase substrate | shares compounds with PP5 primary; in the data active = inhibition above about 16%
pPAFAH FP conf: pPAFAH (human) inhibition, confirmed. shares compounds with pPAFAH inh. recombinant pPAFAH, FP-Rh probe fluorescence polarization. inhibition, % at 3.39 µM. 72% of 2,300 active;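 active = mean inhibition of the triplicate above the hit cutoff set for the earlier primary screen, cut at about 25% in these data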;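 also: 0% = enzyme with DMSO and 100% = wells lacking pPAFAH enzyme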
PAFAH1B3 conf FP: confirmation of human PAFAH1B3 inhibitors; shares compounds with PAFAH1B3 inh; recombinant PAFAH1B3, FP-Rh activity-based probe, fluorescence polarization; inhibition, % at 3.39 µM; 30% of 390 active; AID 493032;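 active = average inhibition over triplicate runs above the hit cutoff set in the earlier primary screen, cut at about 25% in these data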;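 also: 0% = enzyme with DMSO and 100% = wells lacking PAFAH1B3 protein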
Starred values were filed as active, the others as inactive.

O=C1/C(=C\c2cc([N+](=O)[O-])ccc2O)SC(=S)N1Cc1ccc(Cl)cc1 was read as PAFAH1B3 inh -124, pPAFAH inh -16, PP5 primary -1, PP1 inh 7, PAFAH2 FP inh -91 and PAFAH1B2 inh -212.
For COc1ccc(Cl)cc1C(=O)Nc1ccc(NC(C)=O)cc1 the results were PAFAH1B3 inh 8, pPAFAH inh -2, PP5 primary -7, PP1 inh 2, PAFAH2 FP inh 5 and PAFAH1B2 inh -5.
Screening Fc1ccc(C2c3[nH]c4ccccc4c3CCN2Cc2ccoc2)cc1 (stereo not drawn) returned PAFAH1B3 inh 2, pPAFAH inh -8, PP5 primary -3, PP1 inh -4, PAFAH2 FP inh 4 and PAFAH1B2 inh 6.
O=c1[nH]c(C2CCN(S(=O)(=O)c3ccc4c(c3)OCCO4)CC2)nc2c1nnn2Cc1ccccc1F was read as PAFAH1B3 inh 0, pPAFAH inh -1, PP5 primary 3, PP1 inh 5, PAFAH2 FP inh 3 and PAFAH1B2 inh 9.
CCCc1ccc(OCc2ccc(C(=O)NCc3cccnc3)o2)c(OC)c1 was read as PAFAH1B3 inh 3, pPAFAH inh 5, PP5 primary 1, PP1 inh -6, PAFAH2 FP inh 1 and PAFAH1B2 inh 1.
Screening CC1(C)CC(=O)C2=C(C1)c1c(ccc3ccccc13)NC2c1ccc(OCC(=O)O)cc1 (stereo not drawn) returned PAFAH1B3 inh 11, pPAFAH inh 4, PP5 primary 9.8*, PP1 inh -2, PAFAH2 FP inh -3, PAFAH1B2 inh 6, PP5 inh confirm -2 and PP1 counter 3x 1.
CCOC(=O)C(C)Oc1ccc2c(CC)cc(=O)oc2c1C (stereo not drawn) was read as PAFAH1B3 inh -1, pPAFAH inh 3, PP5 primary 2, PP1 inh 2, PAFAH2 FP inh 6 and PAFAH1B2 inh 0.
`CCCN(CC(=O)Nc1ccccc1C)C(=O)c1cccc(S(=O)(=O)N2CCc3ccccc3C2)c1` gave PAFAH1B3 inh 5, pPAFAH inh 8, PP5 primary 2, PP1 inh 2, PAFAH2 FP inh -5 and PAFAH1B2 inh 5.
`O=C(/C=C/c1ccc(O)cc1)c1ccc(NC2=C(N3CCCCC3)C(=O)c3ccccc3C2=O)cc1` gave PAFAH1B3 inh 54*, pPAFAH inh 7, PP5 primary 9.9*, PP1 inh 4, PAFAH2 FP inh 25, PAFAH1B2 inh 14, PP5 inh confirm 37*, PP1 counter 3x 1 and PAFAH1B3 conf FP 22.
CSc1ccccc1C(=O)NC(C)c1ccc(-n2ccnc2)cc1 (stereo not drawn) was read as PAFAH1B3 inh 1, pPAFAH inh 0, PP5 primary 1, PP1 inh -4, PAFAH2 FP inh 2 and PAFAH1B2 inh 0.
For COc1cc(/C=C2/C(=O)N(c3ccc([N+](=O)[O-])cc3)N=C2N2CCOCC2)ccc1O the results were PAFAH1B3 inh 7, pPAFAH inh 2, PP5 primary 16*, PP1 inh -1, PAFAH2 FP inh -1, PAFAH1B2 inh -1, PP5 inh confirm 2 and PP1 counter 3x -2.
For COc1ccc(/C=N/Nc2cc(N(C)C)nc(N(C)C)n2)cc1 the results were PAFAH1B3 inh 2, pPAFAH inh 5, PP5 primary 14*, PP1 inh -1, PAFAH2 FP inh 7, PAFAH1B2 inh 9, PP5 inh confirm 43* and PP1 counter 3x 10.
Screening N#Cc1c(NC(=O)c2ccc(Br)o2)n(-c2ccccc2)c2nc3ccccc3nc12 returned PAFAH1B3 inh 65*, pPAFAH inh 7, PP5 primary 11*, PP1 inh 9, PAFAH2 FP inh 16, PAFAH1B2 inh 17, PP5 inh confirm 33*, PP1 counter 3x 16* and PAFAH1B3 conf FP 48*.
For CCOc1ccc(N2C(=O)Nc3ccccc3C2(O)C(=O)NCc2ccccc2)cc1 (stereo not drawn) the results were PAFAH1B3 inh 6, pPAFAH inh 3, PP5 primary 1, PP1 inh -1, PAFAH2 FP inh -5 and PAFAH1B2 inh -3.
Screening COc1ccc(C(=O)Nc2ccc(S(=O)(=O)N3CCCCC3C)cc2)c(OC)c1OC (stereo not drawn) returned PAFAH1B3 inh -9, pPAFAH inh 9, PP5 primary 11*, PP1 inh 0, PAFAH2 FP inh 6, PAFAH1B2 inh 2, PP5 inh confirm 1 and PP1 counter 3x 2.
Screening FC(F)C(F)(F)C(F)(F)C(F)(F)c1cc(-c2ccccc2)n[nH]1 returned PAFAH1B3 inh 4, pPAFAH inh 56*, PP5 primary 11*, PP1 inh -4, PAFAH2 FP inh 1, PAFAH1B2 inh -5, PP5 inh confirm 9.7*, PP1 counter 3x 10 and pPAFAH FP conf 50*.
`COc1ccc(OCCNC(=O)c2cccc(Oc3ccc(C(F)(F)F)cc3[N+](=O)[O-])c2)cc1` gave PAFAH1B3 inh -4, pPAFAH inh 5, PP5 primary 10*, PP1 inh 3, PAFAH2 FP inh 3, PAFAH1B2 inh 2, PP5 inh confirm 3 and PP1 counter 3x -3.
For O=C(N1CCOCC1)N1CCN(C(c2ccccc2)c2ccccc2)CC1 the results were PAFAH1B3 inh 5, pPAFAH inh 5, PP5 primary 10*, PP1 inh -4, PAFAH2 FP inh -5, PAFAH1B2 inh 4, PP5 inh confirm -2 and PP1 counter 3x -4.
`Cc1ccc(CNC(=O)c2ccc(C#CC(C)(C)O)s2)cc1` gave PAFAH1B3 inh 11, pPAFAH inh 9, PP5 primary 9.6*, PP1 inh 1, PAFAH2 FP inh -3, PAFAH1B2 inh 5, PP5 inh confirm -3 and PP1 counter 3x -2.
`COc1ccc(CCNC(=O)CNS(=O)(=O)c2ccc(Br)s2)cc1OC` gave PAFAH1B3 inh 7, pPAFAH inh 3, PP5 primary 0, PP1 inh 0, PAFAH2 FP inh 8 and PAFAH1B2 inh 4.
For CCCCOc1ccc(C(=O)NCCOc2cccc(OC)c2)cc1 the results were PAFAH1B3 inh 4, pPAFAH inh -2, PP5 primary 9.8*, PP1 inh -1, PAFAH2 FP inh -3, PAFAH1B2 inh 2, PP5 inh confirm -1 and PP1 counter 3x -1.
COc1ccc2[nH]c3c(c2c1)CN(C)CC3 was read as PAFAH1B3 inh 11, pPAFAH inh -2, PP5 primary 1, PP1 inh -3, PAFAH2 FP inh -10 and PAFAH1B2 inh 4.
